High-throughput results as filed in PubChem.
Most compounds without a hit are left out; they make up all but 18% or so of the library.
Six1-Eya2 inh: Six1/Eya2 interaction inhibition; Q15475+O00167; AlphaScreen GST-Six1/His-Eya2 binding, biochemical; active compounds read low; activity change, % (test concentration not listed); hit rate 0.56% among 360,000; AID 651725; in the data active = activity change below about -65%; inconclusive = mostly about -30% to -63%
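AlphaScreen luminescence read after one hour at 37 °C in darkness. Pin-transferred compounds met GST-Six1 and His-Eya2 protein (5X stock 250 nM/500 nM) plus glutathione donor and Ni-chelate acceptor beads (5X, 50 ug/mL).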
TDP1 cell CPT: DT40-hTDP1 cell growth loss with CPT | chicken DT40 Tdp1-/-;hTDP1 cells + 20 nM CPT, ATP luminescence, 48 h | Potency, µM (highest dose often 46.2 µM), without a hit: at the highest dose activity change, negative = growth inhibition, hits mostly inhibitors | hit rate 12% among 420,000 | AID 686979; also: potency is read from the fitted curve at half-maximal effect; nearly all actives have a fitted effect of over 55% in size
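Chicken DT40 Tdp1-/- cells stably complemented with human TDP1 were seeded at 400 cells/well in medium containing 20 nM camptothecin, exposed to pin-transferred compounds, and grown at 37 °C for at least 48 hr. Viability was read as ATP luminescence.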
TDP1 block: blocks human tyrosyl-DNA phosphodiesterase 1; Q9NUW8; recombinant TDP1, AlphaScreen DNA substrate cleavage; Potency, µM (doses to about 130 µM), for inactives: top-dose activity change, negative = inhibition, most hits filed as inhibitors; hit rate 0.28% among 350,000; also: potency is read from the fitted curve at half-maximal effect; nearly all actives have a fitted effect of over 40% in size
Target sequence (Q9NUW8 whole entry, looked up): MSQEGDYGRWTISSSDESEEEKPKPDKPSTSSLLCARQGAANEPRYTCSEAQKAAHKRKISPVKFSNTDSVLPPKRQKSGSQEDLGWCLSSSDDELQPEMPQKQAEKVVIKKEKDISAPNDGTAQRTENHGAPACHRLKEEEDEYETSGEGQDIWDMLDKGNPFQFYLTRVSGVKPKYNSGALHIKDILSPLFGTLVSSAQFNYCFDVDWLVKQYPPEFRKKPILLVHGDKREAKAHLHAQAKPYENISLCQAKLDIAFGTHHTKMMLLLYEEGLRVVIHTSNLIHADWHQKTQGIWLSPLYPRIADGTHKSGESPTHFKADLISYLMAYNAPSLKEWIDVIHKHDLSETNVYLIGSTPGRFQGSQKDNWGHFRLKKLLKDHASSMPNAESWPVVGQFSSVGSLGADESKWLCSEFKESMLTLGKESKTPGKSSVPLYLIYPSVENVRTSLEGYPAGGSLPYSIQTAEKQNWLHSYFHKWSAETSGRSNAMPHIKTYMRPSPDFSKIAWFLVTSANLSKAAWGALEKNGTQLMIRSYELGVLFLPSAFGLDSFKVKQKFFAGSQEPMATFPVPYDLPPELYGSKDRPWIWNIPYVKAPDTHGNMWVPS
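Recombinant E. coli-expressed Tdp1 (1 nM) preincubated with compound 15 min at RT, then 5'-biotin/3'-phosphotyrosine-FITC DNA substrate (15 nM) added for 5 min. AlphaScreen beads (10 ug/ml) added, 10 min RT; tyrosine-FITC cleavage read as signal loss.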
DT40 TDP1 no CPT: qHTS for Inhibitors of human tyrosyl-DNA phosphodiesterase 1 (TDP1): qHTS in cells in absence of CPT; Potency, µM (highest dose often 46.2 µM), without a hit: top-dose activity change, negative = growth inhibition, actives largely listed as inhibitors; AID 686978, 2013; hit rate 15% among 420,000; DT40 Tdp1-/- hTDP1 cells, no CPT, ATP luminescence, 48 h; also: potency is read from the fitted curve at half-maximal effect; nearly all actives have a fitted effect of over 55% in size
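Luminescent ATP content (CellTiter-Glo) served as the growth readout. Knockout chicken DT40 cells expressing human TDP1 were exposed to compounds without camptothecin for a minimum 48 hr at 37 °C.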
CtBP-E1A inh: CtBP/E1A binding inhibition. activity change, % (test concentration not listed). AlphaScreen GST-E1A/His-CtBP binding, 1536-well; active compounds read low. hit rate 0.49% among 340,000; in the data active = activity change below about -65%; inconclusive = mostly about -30% to -63%
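AlphaScreen with 125 nM GST-E1A and 125 nM His-CtBP (5X stocks) in Tris pH 8.0, 300 mM NaCl, BSA, Tween 20, TCEP. Compounds preincubated 2 h at 37 deg C, then glutathione donor/nickel acceptor beads added for 1 h at 37 deg C in dark.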
IL1B secr inh: blocks inflammasome-driven IL-1 beta release. THP-1 LPS/ATP IL-1B secretion, AlphaLISA, 16 h; active compounds read low. activity change, % at 57.5 µM. hit rate 4.7% among 360,000. AID 743279; in the data active = activity change below about -50%; inconclusive = mostly about -30% to -49%
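Secreted IL-1B measured by AlphaLISA bead assay after 16 h compound exposure of THP-1 cells; compounds (final up to 57.5 uM) added 1 h before LPS (250 ng/mL) and ATP (1.25 mM) stimulation; lower signal means less secretion.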
* hit, by the source's call; ? = inconclusive; · = not tested or not shown; [ ] = dose if it differs, or a comment. Unless noted, calls follow the shape of the dose curve; as a rule, active = well fitted curve in the direction sought with a large enough effect; inconclusive = small, poorly fitted or top-dose-only effect, or another doubt; inactive = no such curve, though single readings can be large; an effect the other way counts as inactive or inconclusive. % is scaled to controls: 0 for no effect and ±100 for the full control effect.

SMILES	Six1-Eya2 inh	TDP1 cell CPT	TDP1 block	DT40 TDP1 no CPT	CtBP-E1A inh	IL1B secr inh
O=C(c1cnc2n(c1=O)CCS2)N1CCN(c2ccc(Cl)c(Cl)c2)CC1	-13	?	2%	?	-17	-2
Cc1cccc(N2CCN(C(=S)Nc3ccc4nc(N5CCN(C)CC5)cc(C)c4c3)CC2C)c1 (stereo not drawn)	-5	?	5%	21µM*	·	-72*
CC1=NN(C(=O)CSCc2ccccc2)C(O)(c2ccc(Cl)cc2)C1 (stereo not drawn)	-4	-28%	2%	?	·	-1
CCC(C)NCCCCOc1cc(C)cc(C(C)C)c1 (stereo not drawn)	13	?	3%	18µM*	5	-12
O=C(CCCN1C(=O)/C(=C/c2ccccc2Cl)SC1=S)NNC(=O)c1ccccc1Cl	0	?	5%	21µM*	36	19
C=CCOc1ccc(C[C@H](N)C(=O)NC[C@H]2O[C@@H](n3cnc4c(N)ncnc43)[C@H](O)[C@@H]2O)cc1	-10	-13%	0%[56.1 µM]	-22%	3	-14
Cc1ccc(C2C=CC(C#N)=CN2Cc2ccccc2)cc1 (stereo not drawn)	-17	23µM*	·	?	-11	69
Nc1cc(=O)[nH]c(SCCSc2ccccc2F)n1	14	1%	·	?	-16	-18
Cc1c(C#N)c(N=CN(C)C)c(C(=O)c2ccc(Br)cc2)n1-c1ccccc1	-13	-16%	7%	-29%	10	-7
Cc1c(Cl)cc(-n2cnnn2)cc1[N+](=O)[O-]	2	-29%	3%	-29%	·	35
Cc1cc2c(cc1C)NC(CC(=O)Nc1ccccc1SC(F)(F)F)C(=O)N2 (stereo not drawn)	·	?	·	16µM*	·	·
c1ccc(C[C@H]2CN=C(Nc3ccccc3)N2CC2CCC2)cc1	-8	?	-2%	?	5	-9
Cc1ccc(S(=O)(=O)NCCc2nnc3ccc(SCC(=O)Nc4ccc(F)cc4F)nn23)cc1	·	-22%	3%	5%	·	·
NS(=O)(=O)c1cccnc1Nc1cccc(Cl)c1Cl	-7	-13%	-3%	-16%	-6	8
CCCCCCN1C[C@@H](n2cc(C3CC3)nn2)[C@H](O)C[C@@H]1c1ccc(C)cc1	-9	?	·	?	-16	-21
Cc1ccc(CN2CC(C(=O)N(Cc3nnc(-c4ccccc4Cl)o3)C3CC3)CC2=O)cc1 (stereo not drawn)	0	-21%	0%	-26%	-3	?
O=C(COc1ccc2ccccc2c1CN1CCOCC1)N1CCc2ccccc21	-15	?	6%	?	-20	-74*
CCc1ccc(OCC(=O)NC(NC(=S)Nc2ccc(Cl)cc2)C(Cl)(Cl)Cl)cc1 (stereo not drawn)	3	15µM*	1%	13µM*	-9	-20
CCc1nccn1C(=O)c1cnn2c(C(F)F)cc(-c3ccc(C)cc3)nc12	7	21µM*	0%	15µM*	-2	·
Cc1ccc(N2C(=O)CC(Sc3nc(C)cc(C)n3)C2=O)cc1 (stereo not drawn)	14	7.3µM*	2%	8.2µM*	·	43
O=[N+]([O-])c1ccccc1S(=O)(=O)NCCC1=CCCCC1	-2	18µM*	6%	21µM*	6	-26
CCOC(=O)N1CCN(C(=O)c2ccc(N(Cc3ccccc3)S(C)(=O)=O)cc2)CC1	6	-21%	-1%	5%	0	25
CCN(CC)C(=O)c1sc2c(c1C)c(=O)n(-c1ccc(C)c(C)c1)c(=O)n2Cc1cccc(Cl)c1	·	21µM*	0%	?	·	·
COCCNC(=O)C1(C)CCCN(C(=O)c2cc(F)ccc2C)C1 (stereo not drawn)	5	-2%	·	3%	1	17
O=S(=O)(O)c1cc(O)c(N=Nc2ccc(O)cc2O)c2ccccc12	-83*	?	·	?	-94*	-26
SMILES	Six1-Eya2 inh	TDP1 cell CPT	TDP1 block	DT40 TDP1 no CPT	CtBP-E1A inh	IL1B secr inh
Cc1cccn2c(=O)c3cc(C(=O)NCC4CCCO4)c(=N)n(CCc4ccccc4)c3nc12 (stereo not drawn)	-14	16µM*	·	-83%	-14	35
COc1cc(NC(=O)c2ccccc2[N+](=O)[O-])ccc1NC(=O)c1cc2ccccc2o1	?	16µM*	·	8.2µM*	·	?
COc1cc(NC(C)=O)ccc1NC(=O)c1cc2ccccc2o1	-2	?	·	?	·	-4
Cc1ccc2cc(CN(Cc3ccco3)C(=O)c3ccccc3)c(=O)[nH]c2c1C	-1	?	2%	?	-1	-7
Cc1nc2ccccc2c2oc(C(=O)Nc3ccc4c(c3)OCCO4)cc12	?	15µM*	0%	15µM*	-27	0
CN(C)CCNC(=O)c1cc2cc(Br)ccc2oc1=O	2	-36%	4%	-16%	4	0
O=C(C1CC1)N1CCN(c2nc3c(F)cc(F)cc3s2)CC1	·	?	-3%	15µM*	·	·
CCCCCCNC(=O)c1cn(CC)c2cc(N3CCN(C)CC3)c(F)cc2c1=O	2	21µM*	·	26µM*	-2	-55*
CC(C)C(=O)Nc1cccc(NC(=O)c2ccc(Cl)cc2Cl)c1	-8	-23%	-1%	?	-12	-59*
O=C(CCCCn1c(=O)c2ccccc2n(Cc2ccc(Cl)cc2)c1=O)NCc1ccco1	4	?	6%	16µM*	-3	9
OC[C@H]1O[C@@](CO)(O[C@H]2O[C@H](CO)[C@@H](O)[C@H](O)[C@H]2O)[C@@H](O)[C@@H]1O	·	6%	5%	0%	·	·
CCOCCCn1c(SCC(=O)Nc2ccccc2OC)nc2c(oc3ccccc32)c1=O	·	?	-2%	26µM*	·	·
Cc1ccc(NC(=O)CCN2CCOCC2)cc1C	4	-10%	3%	14%	8	0
CCOC(=O)c1cc2c(C)n(-c3ccc(OCC)cc3)c(C)c2cc(C(=O)OCC)c1=O	-3	?	5%	16µM*	-1	6
N#CC(=C(O)COC(=O)Cc1c[nH]c2ccccc12)c1nc2ccccc2[nH]1	-8	2%	·	?	-14	40
Cc1ccnc(NC(=O)C2CCC(CNc3c(N4CCCC4)c(=O)c3=O)CC2)c1 (stereo not drawn)	3	-1%	5%	?	-6	-67*
N#Cc1cccc(NC(=O)Cn2cnc(S(=O)(=O)N3CCCC3)c2)c1	4	-7%	1%	-7%	4	0
CN(C)C(CNC(=O)c1ccc2ccccc2c1)c1ccco1 (stereo not drawn)	-3	?	7%	?	7	-5
C#CCN(CC=C)C(=O)c1cccc(OC2CCN(S(C)(=O)=O)CC2)c1	6	16%	2%	-1%	-3	27
Clc1cccc(-c2nnc3n2CCCCC3)c1	-7	8%	0%	-2%	7	-4
Cc1cc(/C=N/NC(=O)c2cccc([N+](=O)[O-])c2)c(C)n1-c1ccc(Cl)cc1Cl	-9	?	6%	?	-17	-61*
CC1CCN(c2nc(-c3ccc(Br)cc3)nc3ccccc23)CC1	·	?	5%	?	·	·
